Activity calls are given as the source filed them.

Assay [1] in a line: binders of probe aFSTL3 on microarray, primary screen, stem cell growth factor project, biochemical, small-molecule microarray, fluorescence 635/667 (AID 1064).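 Further: measures binding of the biotinylated anti-FSTL3 antibody to printed compounds.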 The note with it: higher = more signal.
Assay [2] is described as follows: binders from COS7 lysate, DM2A8 probe, primary screen, torsin A project, cell lysate, small-molecule microarray, fluorescence 635/667 (AID 1065). The note with it: higher = more signal, COS7 lysate expressing mutant human TOR1A.
A short description of assay [3]: binders of probe aFGF2 on microarray, primary screen, stem cell growth factor project, biochemical, small-molecule microarray, fluorescence 635/667 (AID 1067).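 Further: measures binding of biotinylated aFGF2 protein to printed compounds on slides; z-score merges feature fluorescence and signal-to-noise across triplicate slides.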 The note with it: higher = more signal.
Assay [4] can be described thus: binders of probe aFGF10 on microarray, primary screen, stem cell growth factor project, biochemical, small-molecule microarray, fluorescence 635/667 (AID 1071).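 Further: score merges 667 nm spot intensity and signal to noise from triplicate slides.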 The note with it: higher = more signal.
Assay [5] deals with Neurogenic locus notch homolog protein 2 (Homo sapiens) (UniProt Q04721). Nature of the assay: Notch2 binders on small-molecule microarrays, primary screen, biochemical, small-molecule microarray, 635 nm fluorescence, stem cell growth factors (AID 1073). As to conditions: Notch2 binding, higher = more signal.
Assay [6] has as its target Pro-neuregulin-1, membrane-bound isoform (Homo sapiens) (UniProt Q02297). Nature of the assay: NRG1 binders on small-molecule microarrays, primary screen, psychiatric disease protein project, biochemical, small-molecule microarray, fluorescence 635/667 (AID 1075).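 Further: score combines 667 nm spot fluorescence with signal to noise.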 As to conditions: NRG1 binding, 635 nm fluorescence, higher = more signal.
Assay [7] has as its system Neuregulin-1 EGF-like domain. The experiment in a line: binders of neuregulin-1 EGF-like domain, primary screen, biochemical, small-molecule microarray, 635 nm fluorescence (AID 1081).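 Further: binding of the protein to compounds printed on small-molecule microarray slides.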 The note with it: small-molecule microarray binding, higher = more signal.
The nature of assay [8]: FRG1 promoter luciferase signal modulators, primary screen, FRG1 inhibition for FSHD, cell-based, C2C12 myotubes, firefly/Renilla luciferase, luminescence (AID 1084). The note with it: higher = more signal, called active from +8 up or from −8 down.
Assay [9] is described as follows: binders of probe aFST on microarray, primary screen, stem cell growth factor project, biochemical, small-molecule microarray, fluorescence 635/667 (AID 1086).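 Further: score merges 667 nm fluorescence with signal-to-noise of each printed compound spot.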 As to conditions: higher = more signal.
Assay [10] in a line: binders of probe aHhip on microarray, primary screen, stem cell growth factor project, biochemical, small-molecule microarray, fluorescence 635/667 (AID 1087).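 Further: score merges spot fluorescence at 667nm with spot signal to noise ratio.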 As to conditions: higher = more signal.

Neurogenic locus notch homolog protein 2 (Homo sapiens), sequence (Q04721 whole entry, looked up, canonical isoform): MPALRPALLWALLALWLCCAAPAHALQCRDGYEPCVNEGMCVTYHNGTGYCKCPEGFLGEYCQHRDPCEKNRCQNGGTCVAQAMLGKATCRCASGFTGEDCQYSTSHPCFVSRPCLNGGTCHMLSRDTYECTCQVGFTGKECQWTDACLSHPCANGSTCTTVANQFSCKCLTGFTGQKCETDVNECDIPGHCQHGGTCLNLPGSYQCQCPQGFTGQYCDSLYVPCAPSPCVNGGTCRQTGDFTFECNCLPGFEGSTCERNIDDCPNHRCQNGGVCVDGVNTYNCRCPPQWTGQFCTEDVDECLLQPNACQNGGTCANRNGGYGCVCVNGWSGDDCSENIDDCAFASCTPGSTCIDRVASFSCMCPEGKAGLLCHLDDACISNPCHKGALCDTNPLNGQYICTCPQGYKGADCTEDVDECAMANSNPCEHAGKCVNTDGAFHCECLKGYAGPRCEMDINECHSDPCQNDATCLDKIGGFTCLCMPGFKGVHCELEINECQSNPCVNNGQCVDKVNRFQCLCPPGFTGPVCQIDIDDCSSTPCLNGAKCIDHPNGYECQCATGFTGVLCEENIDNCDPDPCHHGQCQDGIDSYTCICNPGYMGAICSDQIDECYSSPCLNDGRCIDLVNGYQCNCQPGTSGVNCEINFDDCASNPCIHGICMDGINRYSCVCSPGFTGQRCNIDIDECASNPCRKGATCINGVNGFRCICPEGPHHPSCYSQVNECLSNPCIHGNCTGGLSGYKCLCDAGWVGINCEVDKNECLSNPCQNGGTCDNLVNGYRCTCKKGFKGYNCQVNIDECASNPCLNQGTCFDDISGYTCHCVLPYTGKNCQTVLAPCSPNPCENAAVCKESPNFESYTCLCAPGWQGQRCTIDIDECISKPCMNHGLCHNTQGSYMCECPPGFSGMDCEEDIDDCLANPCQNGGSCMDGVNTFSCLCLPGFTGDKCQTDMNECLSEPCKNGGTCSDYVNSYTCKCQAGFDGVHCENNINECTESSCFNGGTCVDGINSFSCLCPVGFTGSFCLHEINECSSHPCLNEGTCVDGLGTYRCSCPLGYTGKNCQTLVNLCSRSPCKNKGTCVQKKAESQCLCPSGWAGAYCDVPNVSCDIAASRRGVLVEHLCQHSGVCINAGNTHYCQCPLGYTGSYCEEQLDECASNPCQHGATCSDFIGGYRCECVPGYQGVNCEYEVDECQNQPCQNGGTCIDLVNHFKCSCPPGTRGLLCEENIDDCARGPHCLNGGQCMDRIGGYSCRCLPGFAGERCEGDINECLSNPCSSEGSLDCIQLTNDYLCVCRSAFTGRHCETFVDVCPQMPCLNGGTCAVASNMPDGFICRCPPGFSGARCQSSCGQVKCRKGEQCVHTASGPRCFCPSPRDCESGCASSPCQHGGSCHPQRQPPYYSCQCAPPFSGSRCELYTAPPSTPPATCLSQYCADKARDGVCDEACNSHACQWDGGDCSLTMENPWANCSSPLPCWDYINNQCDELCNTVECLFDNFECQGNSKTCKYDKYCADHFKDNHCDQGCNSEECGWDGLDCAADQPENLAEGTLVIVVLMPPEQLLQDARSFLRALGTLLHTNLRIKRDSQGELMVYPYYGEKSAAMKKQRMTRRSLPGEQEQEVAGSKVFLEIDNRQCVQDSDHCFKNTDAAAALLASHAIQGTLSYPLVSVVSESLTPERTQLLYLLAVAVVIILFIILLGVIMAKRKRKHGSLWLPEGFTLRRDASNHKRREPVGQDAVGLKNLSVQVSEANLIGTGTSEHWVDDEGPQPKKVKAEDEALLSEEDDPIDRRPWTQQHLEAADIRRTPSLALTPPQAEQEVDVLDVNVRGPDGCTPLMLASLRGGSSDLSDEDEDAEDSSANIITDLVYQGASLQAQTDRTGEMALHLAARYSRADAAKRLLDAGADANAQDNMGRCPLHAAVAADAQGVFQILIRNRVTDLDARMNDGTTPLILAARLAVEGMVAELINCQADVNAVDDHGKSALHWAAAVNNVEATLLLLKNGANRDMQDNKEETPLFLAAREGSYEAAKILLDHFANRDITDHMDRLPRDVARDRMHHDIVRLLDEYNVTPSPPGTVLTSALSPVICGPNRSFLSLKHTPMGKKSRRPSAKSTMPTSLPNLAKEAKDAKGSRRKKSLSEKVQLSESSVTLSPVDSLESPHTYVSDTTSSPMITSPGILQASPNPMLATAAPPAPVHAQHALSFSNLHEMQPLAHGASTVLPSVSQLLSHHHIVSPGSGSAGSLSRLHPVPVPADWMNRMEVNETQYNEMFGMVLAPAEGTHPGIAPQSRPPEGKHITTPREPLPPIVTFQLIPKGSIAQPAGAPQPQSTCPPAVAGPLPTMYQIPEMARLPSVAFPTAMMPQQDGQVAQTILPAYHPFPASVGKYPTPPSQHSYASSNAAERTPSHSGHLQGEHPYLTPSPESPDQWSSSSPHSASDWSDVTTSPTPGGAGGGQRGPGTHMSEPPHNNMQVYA
Pro-neuregulin-1, membrane-bound isoform (Homo sapiens), sequence (Q02297 whole entry, looked up, the tested form may be a part, canonical isoform): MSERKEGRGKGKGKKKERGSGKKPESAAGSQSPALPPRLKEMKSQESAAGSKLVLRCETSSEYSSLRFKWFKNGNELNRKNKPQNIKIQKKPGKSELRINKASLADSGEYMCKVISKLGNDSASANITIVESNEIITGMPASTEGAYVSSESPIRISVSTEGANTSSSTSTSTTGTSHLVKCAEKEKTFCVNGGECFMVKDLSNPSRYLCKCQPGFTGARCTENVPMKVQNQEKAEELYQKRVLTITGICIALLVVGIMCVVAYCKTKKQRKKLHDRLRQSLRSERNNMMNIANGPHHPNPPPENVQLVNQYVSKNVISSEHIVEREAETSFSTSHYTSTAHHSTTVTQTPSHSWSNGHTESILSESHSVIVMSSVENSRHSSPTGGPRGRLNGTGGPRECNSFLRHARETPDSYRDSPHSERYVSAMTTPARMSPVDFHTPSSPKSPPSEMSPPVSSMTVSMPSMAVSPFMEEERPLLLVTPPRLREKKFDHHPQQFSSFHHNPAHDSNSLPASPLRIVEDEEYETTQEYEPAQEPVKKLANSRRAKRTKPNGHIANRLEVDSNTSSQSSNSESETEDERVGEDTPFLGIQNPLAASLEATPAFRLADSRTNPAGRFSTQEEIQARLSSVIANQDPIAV

Regarding `COc1cccc([C@H]2Oc3ccc(OC)cc3C(=NO[C@@H]3O[C@H](COC(C)=O)[C@@H](OC(C)=O)[C@H](OC(C)=O)[C@H]3OC(C)=O)[C@@H]2O)c1`, the composite z-score was -0.533 in assay [1]; 0.974 in [2]; -0.116 in [3]; 0.326 in [4]; 0.842 in [5]; -0.62 in [6]. Also, the composite z-score is -0.782 in [7], 0.198 in [9] and 0.0972 in assay [10]. Also, the z-score in [8] was 1.59 (inactive).
Consider `CC(C)CON=C1C[C@@H](O)[C@@H](O)[C@@H]2[C@@H]3C(=O)N(c4cccc(Oc5ccccc5)c4)C(=O)[C@@H]3CC[C@@H]12`, for which the composite z-score in assay [1] is -0.509; in assay [2] it was 0.14; in assay [3] it was -0.13; in assay [4] it was 0.206; in [5] it was 0.336; in assay [6], 0.61. Besides, the composite z-score is 1.1 in [7], -0.129 in assay [9] and 0.0373 in [10]. Besides, the z-score in assay [8] was -1.18 (inactive).
With `COC(=O)CC=C[C@@H](C)[C@@H](C=NOC[C@H]1O[C@H](c2ccccc2)C=C[C@@H]1Oc1ccc(OC)cc1)OC`, the composite z-score in assay [1] is -0.309; in assay [2], -0.0766; in assay [3], -0.14; in [4], 0.304; in assay [5], -0.639; in assay [6], -0.549. The composite z-score in assay [7] is -0.282; in assay [9], -0.251; in assay [10], 0.0373. In addition, the z-score in [8] is 0.532 (inactive).
Turning to `Cc1cc2c(c(=O)o1)[C@@H](O)[C@H]1O[C@H]1C2=O`, the composite z-score in [1] is -0.494; in [2] it was 0.23; in [3], -0.0103; in assay [4], 0.336; in [5], 0.378; in assay [6], -0.167. In addition, the values for the composite z-score in [7], in assay [9] and in assay [10] were 0.239, 0.163 and 0.151, respectively. In addition, in assay [8], the z-score was 0.446 (inactive).
As to `CCN1C(=O)[C@H]2[C@H]3[C@H](O)[C@H](O)CC(=NO[C@@H](C)c4cn([C@H](CO)Cc5ccccc5)nn4)[C@@H]3CC[C@H]2C1=O`, the composite z-score is -0.687 in [1]; 0.387 in [2]; -0.0704 in assay [3]; 0.859 in assay [4]; 1.51 in assay [5]; 0.256 in assay [6]. For the same compound, the composite z-score was 0.971 in [7], 0.759 in [9] and -0.226 in [10]. Also, the z-score in assay [8] is 0.345 (inactive).
`CCOC(=O)NN=C1C[C@@H](O)[C@@H](O)[C@@H]2[C@@H]3C(=O)N(c4ccc(F)cc4F)C(=O)[C@@H]3CC[C@@H]12`: the composite z-score in assay [1] is -0.333; in [2], 0.415; in assay [3] it was -0.0659; in assay [4], 0.281; in [5], 0.493; in [6], 0.594. Besides, the composite z-score in assay [7] is -0.0454; in [9] it was 0.627; in [10], 0.0139. In [8], the z-score is -0.248 (inactive).
In the case of `O=C1[C@H]2[C@H]3[C@H](O)[C@H](O)CC(=NOC[C@@H](O)COCc4ccco4)[C@H]3CC[C@H]2C(=O)N1Cc1ccccc1`, the composite z-score is -0.414 in assay [1]; 1.33 in [2]; -0.21 in assay [3]; 0.17 in assay [4]; -0.224 in assay [5]; -0.346 in assay [6]. Further, the figures for the composite z-score in assay [7], in assay [9] and in [10] were 0.299, -0.222 and -0.132, respectively. For the same compound, in assay [8], the z-score is 0.272 (inactive).
`CCOC(=O)[C@H](Cc1ccccc1)NC(=O)CCC1CC(OC(=O)NCc2cccc3ccccc23)CC2(CCCC(COC(=O)NCC(c3ccccc3)c3ccccc3)O2)O1` (stereo not given in full): the composite z-score in assay [1] is -0.222; in [2], 0.578; in assay [3], -0.0753; in [4], 0.326; in [5] it was 0.928; in assay [6], 0.301. In addition, the composite z-score in assay [7] was 1.04; in assay [9], 0.329; in assay [10] it was -0.169. The z-score in assay [8] is 0.631 (inactive).
As for `COC(=O)[C@H](C)NC(=O)CCC1CC(OC(=O)NCc2ccc3c(c2)OCO3)CC2(CCCC(COC(=O)NCCc3ccccc3OC)O2)O1` (stereo not given in full), the composite z-score in [1] is -0.587; in assay [2] it was 0.172; in assay [3], -0.171; in assay [4] it was 0.16; in assay [5] it was 0.138; in assay [6] it was 0.597. In addition, the composite z-score in assay [7] is 0.751; in [9] it was -0.17; in [10] it was 0.0274. The z-score in assay [8] is 1.06 (inactive).
For the compound `CCCCc1nc2c(c3c1C[C@H](C)OC3)CN(CCOc1ccccc1)CC2`, the composite z-score is -0.43 in [1]; 0.575 in assay [2]; -0.149 in assay [3]; 0.414 in assay [4]; 0.882 in [5]; 0.363 in [6]. The composite z-score was determined as 0.881 in [7], 0.192 in assay [9] and 0.213 in [10]. Also, in assay [8], the z-score is -1.55 (inactive).
`CCN1C(=O)[C@@H]2[C@H]3C(=CC[C@@H]2C1=O)C1(OCCCO1)[C@H]1O[C@H]1[C@H]3O`: the composite z-score in assay [1] was -0.418; in assay [2], 0.771; in [3] it was -0.076; in assay [4] it was 1.04; in assay [5] it was 1.17; in assay [6], 0.692. The composite z-score in assay [7] is 1.19; in [9], 0.404; in assay [10], -0.236. The z-score in assay [8] is 7.42 (inactive).

These data come from PubChem BioAssay.
